# This is part of a sample that, as a whole, favours compounds with a hit. Of some 83,000 tested, about 20% had one in any assay.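 A percent growth of 40 corresponds to 60% growth inhibition; 0 means no net growth; -100 means all cells died. Active threshold: below 10.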 Unmarked numbers belong to inactive results. Activity calls are given as the source filed them.
# Columns and labels:
# Assay in all cases: NCI-60 one-dose screen, 48 h (100 = growth as untreated, 0 = no growth, -100 = all killed)
# SK-MEL-2 melanoma = settings: 10 µM unless noted
# EKVX NSCLC = settings: 10 µM
# SN12C renal = settings: 10 µM unless noted
# UO-31 renal = settings: 10 µM unless noted
# TK-10 renal = settings: 10 µM unless noted
# ACHN renal = settings: 10 µM unless noted
# CAKI-1 renal = settings: 10 µM unless noted
# CCRF-CEM leukemia = settings: 10 µM
# MOLT-4 leukemia = settings: 10 µM unless noted
# SR leukemia = settings: 10 µM unless noted
# RPMI-8226 leukemia = settings: 10 µM unless noted
# OVCAR-8 ovarian = settings: 10 µM unless noted
# OVCAR-5 ovarian = settings: 10 µM unless noted
# OVCAR-4 ovarian = settings: 10 µM unless noted
# SK-OV-3 ovarian = settings: 10 µM unless noted
# IGROV1 ovarian = settings: 10 µM unless noted
# OVCAR-3 ovarian = settings: 10 µM unless noted
# NCI/ADR-RES ovarian = settings: 10 µM unless noted
# A498 renal = settings: 10 µM unless noted
# HS 578T breast = settings: 10 µM unless noted
Compound,growth (SK-MEL-2 melanoma),growth (EKVX NSCLC),growth (SN12C renal),growth (UO-31 renal),growth (TK-10 renal),growth (ACHN renal),growth (CAKI-1 renal),growth (CCRF-CEM leukemia),growth (MOLT-4 leukemia),growth (SR leukemia),growth (RPMI-8226 leukemia),growth (OVCAR-8 ovarian),growth (OVCAR-5 ovarian),growth (OVCAR-4 ovarian),growth (SK-OV-3 ovarian),growth (IGROV1 ovarian),growth (OVCAR-3 ovarian),growth (NCI/ADR-RES ovarian),growth (A498 renal),growth (HS 578T breast)
COc1ccccc1CNCCCN1C(=O)c2ccc3c4c(ccc(c24)C1=O)C(=O)N(CCCNCc1ccccc1OC)C3=O,-80.5% (active),-63.6% (active),-78.2% (active),-84% (active),-77.9% (active),-46.8% (active),-29.1% (active),-12.7% (active),-37% (active),-45.7% (active),-31.8% (active),-47.1% (active),-27.4% (active),-96.5% (active),0% (active),-58.2% (active),-59.9% (active),-2.55% (active),,
CCCC(=O)NNc1[nH]c(-c2cc(OC)c(OC)c(OC)c2)cc1C(=O)OCC,103%,103%,108%,88.7%,74.1%,81%,73.1%,9.44% (active),,68.2%,101%,108%,92.8%,118%,110%,22.6%,92.6%,114%,120%,105%
CCCCCCCCCc1cc[n+](CC(=O)c2ccc([N+](=O)[O-])cc2)cc1,-73.9% (active),11.1%,-2.2% (active),35%,48.4%,48.1%,74.9%,,1.62% (active),-14.3% (active),-25.8% (active),11.7%,18.9%,19.8%,50%,,3.13% (active),66.3%,,
C[C@]12C=CC(=O)C=C1[C@@H](F)C[C@@H]1[C@@H]2[C@@H](O)C[C@@]2(C)[C@H]1CC[C@]2(O)C(=O)CO,107%,83%,69.8%,79.3%,107%,99.4%,88.6%,46.5%,,106%,72.7%,83.9%,77.2%,106%,71.3%,,96.3%,91.5%,,
N#Cc1c(N)nc(Nc2nc3ccccc3[nH]2)nc1-c1ccc(Cl)cc1,114%,109%,111%,82.8%,109%,101%,86.9%,95.9%,84.7%,,94.4%,102%,107%,116%,88.4%,98.7%,127%,107%,,145%
C=C1CCC2C3(C)COC(c4ccccc4)OC3CCC2(C)C1C/C=C1/C(=O)OCC1O (stereo not given),66.7%,104%,66.7%,42.9%,105%,86.7%,133%,,,,,,117%,66.6%,,59.2%,,51.5%,,
CCCCN(CCCC)CC(O)CN(CC)CC (stereo not given),91.5%,107%,96.4%,72.8%,92.7%,102%,93.8%,104%,,97%,97.4%,104%,95.3%,97%,99%,100%,113%,105%,111%,120%
CCS(=O)(=O)N[C@@H]1O[C@H](COC(C)=O)C(OC(C)=O)[C@H](OC(C)=O)C1OC(C)=O (stereo not given in full),106%,99.1%,112%,94.6%,97.4%,101%,94.8%,,106%,104%,105%,98.6%,98.8%,102%,97.3%,106%,101%,108%,,
COc1ccc(C(=O)CN2C(=O)NC(c3ccccc3)(c3ccccc3)C2=O)cc1,99.6%,98.9%,101%,71.2%,117%,104%,93.6%,94.8%,,,,95.2%,98.7%,99.8%,102%,115%,107%,102%,70.5%,89.3%
Cc1ccc(C(=O)Nc2ccc(CN3CCN(C)CC3)c(C(F)(F)F)c2)cc1C#Cc1cnc(N)c2ccc(C#N)cc12,25.1%,53.4%,24.1%,14.3%,52.7%,9.19% (active),33.6%,7.71% (active),,,20.2%,27.8%,98.4%,48.8%,2.3% (active),16.3%,61.2%,49.8%,35.7%,47.4%
CC[C@H](Nc1ncnc2nc[nH]c12)c1nc2cccc(NCc3ccc(C(=O)NO)o3)c2c(=O)n1-c1ccccc1,102%,110%,95.2%,79%,84.1%,97.3%,,88.7%,97.8%,76.2%,94.9%,99.2%,98.3%,97.3%,110%,106%,97.6%,101%,97%,84.7%
C[C@@H](c1ccc2c(c1)[nH]c1ccc(Cl)cc12)c1nc2ccc(Cl)cc2[nH]1,106%,75.5%,80.6%,58%,85.6%,79.6%,,16.6%,49.4%,43.2%,8.76% (active),94%,75.2%,74.2%,96.3%,57.6%,72%,88.1%,99.7%,107%
C[C@@H](c1ccc2c(c1)[nH]c1ccc(Cl)cc12)c1nc2ccccc2[nH]1,108%,92.6%,89.6%,56.6%,136%,96.5%,,,92.4%,74.3%,81.3%,93%,112%,94%,105%,80.6%,86.7%,91%,111%,105%
Cc1nnc(/N=C2\NC(=O)/C(=C/C=C/c3ccccc3)S2)s1,57.7%,67.1%,66.2%,55.2%,70.3%,50.8%,,29.8%,43.7%,34.8%,44.8%,49.5%,88.3%,48.5%,58.3%,51.8%,38.5%,44.8%,65.3%,71.7%
Cc1c(Cc2ccccc2)c(=O)oc2c(C)c(OCc3n[nH]c(=S)o3)ccc12,101%,79%,67.8%,94.8%,116%,89.2%,,22.8%,19.8%,5.04% (active),56.6%,30.6%,89.9%,43.8%,86.9%,67.3%,74.5%,99.6%,67.3%,62.3%
CC(=O)c1nn(-c2ccc(C)cc2)cc1C(=O)c1cc2c(ccc3ccccc32)oc1=O,99.7%,82.3%,94.3%,65.2%,144%,88.1%,,98.4%,,84%,93.5%,101%,102%,87.3%,80.4%,88%,98.4%,101%,124%,96.7%
c1ccc(-c2cn3ccnc3c(-c3ccc4ncn(C5CCCCC5)c4c3)n2)cc1,83.5%,75.8%,71.2%,44.8%,97.7%,64.1%,,18.7%,32.3%,40.2%,14.3%,36.1%,92.1%,65.5%,92.5%,88%,58.2%,49.5%,73.9%,76.2%

# — PubChem BioAssay (NCI)
